# Source: the supplement of paper PMC6411743
# ± gives the standard deviation of the averaged measurements. For some assays here: About 5,400 targets were measured; listed, in parts, are those with the largest changes and a random draw of the rest. For some assays here: The full data set covers some 6,500 targets. This sample favours those with the largest changes.
# Key:
# adenosine triphosphate = compound: Nc1ncnc2c1ncn2[C@@H]1O[C@H](COP(=O)(O)OP(=O)(O)OP(=O)(O)O)[C@@H](O)[C@H]1O [adenosine triphosphate]; assay: NP40-soluble protein abundance relative to vehicle (solubility fold change) (ratio); higher = more soluble protein in presence of ATP
# In short: (§1)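 Eight concentrations, 0.1 to 10 mM, were tested on Jurkat crude lysate for 10 min at room temperature and then 3 min at 37 °C, in three independent experiments. The lysate was solubilised with 0.8% NP40 and benzonase, ultracentrifuged, and the supernatant TMT-labelled for LC-MS/MS. Each value is the fold change against the detergent-processed vehicle in its own replicate, from vsn-normalised intensities.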
# guanosine triphosphate = compound: Nc1nc2c(ncn2[C@@H]2O[C@H](COP(=O)(O)OP(=O)(O)OP(=O)(O)O)[C@@H](O)[C@H]2O)c(=O)[nH]1 [guanosine triphosphate]; assay: NP40-soluble protein abundance relative to vehicle (solubility fold change) (ratio); higher = more soluble protein in presence of GTP
# In short: as §1
# UniProt Q9ULV4, sequence (Q9ULV4 whole entry): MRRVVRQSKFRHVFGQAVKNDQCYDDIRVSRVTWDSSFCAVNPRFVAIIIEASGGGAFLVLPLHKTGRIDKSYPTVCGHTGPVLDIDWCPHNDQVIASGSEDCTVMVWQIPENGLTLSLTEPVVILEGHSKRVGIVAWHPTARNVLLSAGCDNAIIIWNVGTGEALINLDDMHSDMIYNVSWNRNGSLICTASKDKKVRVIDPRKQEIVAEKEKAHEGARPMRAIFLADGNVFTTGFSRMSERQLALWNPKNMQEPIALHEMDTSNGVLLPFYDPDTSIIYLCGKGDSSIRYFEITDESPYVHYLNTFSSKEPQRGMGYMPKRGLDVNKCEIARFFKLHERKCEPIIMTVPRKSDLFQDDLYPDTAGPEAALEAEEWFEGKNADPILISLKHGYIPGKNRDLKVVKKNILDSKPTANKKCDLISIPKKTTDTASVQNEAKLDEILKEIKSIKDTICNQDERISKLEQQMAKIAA
# UniProt Q9ULE6, sequence (Q9ULE6 whole entry): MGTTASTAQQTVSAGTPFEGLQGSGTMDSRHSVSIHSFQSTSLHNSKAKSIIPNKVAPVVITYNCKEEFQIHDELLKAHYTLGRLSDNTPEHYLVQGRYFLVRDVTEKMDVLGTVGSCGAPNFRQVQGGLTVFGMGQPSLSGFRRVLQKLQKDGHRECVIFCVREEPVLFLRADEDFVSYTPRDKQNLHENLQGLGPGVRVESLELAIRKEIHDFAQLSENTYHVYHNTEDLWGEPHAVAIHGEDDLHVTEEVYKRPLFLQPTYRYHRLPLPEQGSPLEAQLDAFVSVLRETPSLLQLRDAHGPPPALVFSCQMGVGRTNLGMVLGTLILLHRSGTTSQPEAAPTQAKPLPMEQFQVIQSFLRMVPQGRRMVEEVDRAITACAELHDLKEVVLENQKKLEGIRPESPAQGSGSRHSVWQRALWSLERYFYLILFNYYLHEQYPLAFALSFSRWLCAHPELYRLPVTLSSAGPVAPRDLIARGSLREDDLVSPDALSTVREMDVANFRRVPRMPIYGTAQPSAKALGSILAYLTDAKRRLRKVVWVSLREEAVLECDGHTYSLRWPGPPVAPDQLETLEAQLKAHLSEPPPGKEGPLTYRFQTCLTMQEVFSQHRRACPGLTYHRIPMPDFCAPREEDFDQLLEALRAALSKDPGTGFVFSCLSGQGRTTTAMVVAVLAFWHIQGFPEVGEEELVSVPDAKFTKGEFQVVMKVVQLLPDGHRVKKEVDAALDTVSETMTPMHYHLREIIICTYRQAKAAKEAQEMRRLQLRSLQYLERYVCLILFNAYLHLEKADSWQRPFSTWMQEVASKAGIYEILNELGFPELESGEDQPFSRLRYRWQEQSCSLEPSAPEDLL
# UniProt Q9Y5S1, sequence (Q9Y5S1 whole entry): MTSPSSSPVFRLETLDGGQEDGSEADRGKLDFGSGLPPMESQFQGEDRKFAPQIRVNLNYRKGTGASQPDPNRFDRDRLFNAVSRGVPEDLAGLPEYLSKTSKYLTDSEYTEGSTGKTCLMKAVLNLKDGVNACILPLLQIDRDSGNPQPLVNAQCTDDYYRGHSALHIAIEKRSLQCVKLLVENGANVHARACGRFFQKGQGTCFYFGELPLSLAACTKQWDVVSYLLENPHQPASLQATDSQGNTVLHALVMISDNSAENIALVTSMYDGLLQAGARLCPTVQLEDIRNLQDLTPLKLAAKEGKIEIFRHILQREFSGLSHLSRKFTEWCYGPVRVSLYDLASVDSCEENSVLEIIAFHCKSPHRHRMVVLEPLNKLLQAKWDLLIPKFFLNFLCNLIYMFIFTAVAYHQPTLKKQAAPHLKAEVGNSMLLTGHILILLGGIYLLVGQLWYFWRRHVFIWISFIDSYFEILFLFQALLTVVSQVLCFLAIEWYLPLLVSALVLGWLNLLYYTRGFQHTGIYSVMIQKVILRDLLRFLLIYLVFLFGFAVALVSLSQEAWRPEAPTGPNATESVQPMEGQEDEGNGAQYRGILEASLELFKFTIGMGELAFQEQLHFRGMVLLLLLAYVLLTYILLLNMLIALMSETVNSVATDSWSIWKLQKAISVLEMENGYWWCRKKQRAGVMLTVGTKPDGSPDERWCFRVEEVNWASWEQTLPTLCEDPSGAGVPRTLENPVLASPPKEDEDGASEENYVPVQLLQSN
# UniProt Q9Y224, sequence (Q9Y224 whole entry): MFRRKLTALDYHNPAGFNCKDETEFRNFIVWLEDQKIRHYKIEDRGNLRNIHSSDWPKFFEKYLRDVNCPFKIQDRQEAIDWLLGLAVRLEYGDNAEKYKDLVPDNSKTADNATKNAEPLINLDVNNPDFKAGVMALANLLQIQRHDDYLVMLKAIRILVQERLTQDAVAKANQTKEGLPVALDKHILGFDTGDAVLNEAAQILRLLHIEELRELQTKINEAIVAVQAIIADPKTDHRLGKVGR
# UniProt Q9Y3Q3, sequence (Q9Y3Q3 whole entry): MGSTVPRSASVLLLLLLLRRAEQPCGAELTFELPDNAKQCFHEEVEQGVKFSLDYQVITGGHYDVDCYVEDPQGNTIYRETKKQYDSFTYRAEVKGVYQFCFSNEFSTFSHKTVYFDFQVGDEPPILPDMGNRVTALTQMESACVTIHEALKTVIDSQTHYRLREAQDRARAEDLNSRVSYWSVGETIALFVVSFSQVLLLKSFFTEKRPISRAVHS
# UniProt Q9Y6I9, sequence (Q9Y6I9 whole entry): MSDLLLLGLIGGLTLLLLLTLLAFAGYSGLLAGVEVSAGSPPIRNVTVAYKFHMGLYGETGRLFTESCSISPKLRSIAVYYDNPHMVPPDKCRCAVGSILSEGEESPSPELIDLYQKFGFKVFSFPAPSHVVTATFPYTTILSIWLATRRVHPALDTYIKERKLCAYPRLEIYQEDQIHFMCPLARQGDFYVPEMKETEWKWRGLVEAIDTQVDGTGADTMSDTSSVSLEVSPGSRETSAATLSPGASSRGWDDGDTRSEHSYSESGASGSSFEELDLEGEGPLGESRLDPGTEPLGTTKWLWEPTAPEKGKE
# UniProt Q9UKU7, sequence (Q9UKU7 whole entry): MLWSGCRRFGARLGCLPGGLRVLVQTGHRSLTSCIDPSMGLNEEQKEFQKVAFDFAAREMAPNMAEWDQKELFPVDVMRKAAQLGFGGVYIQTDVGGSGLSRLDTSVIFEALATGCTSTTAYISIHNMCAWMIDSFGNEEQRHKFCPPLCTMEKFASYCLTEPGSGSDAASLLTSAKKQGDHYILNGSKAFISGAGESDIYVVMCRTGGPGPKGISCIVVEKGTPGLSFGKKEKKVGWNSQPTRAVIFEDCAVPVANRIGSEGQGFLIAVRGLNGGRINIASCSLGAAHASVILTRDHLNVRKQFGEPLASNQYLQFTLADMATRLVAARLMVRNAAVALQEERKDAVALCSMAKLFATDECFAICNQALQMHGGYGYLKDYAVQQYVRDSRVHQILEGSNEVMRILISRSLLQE
# UniProt Q96KA5, sequence (Q96KA5 whole entry, one chain of several): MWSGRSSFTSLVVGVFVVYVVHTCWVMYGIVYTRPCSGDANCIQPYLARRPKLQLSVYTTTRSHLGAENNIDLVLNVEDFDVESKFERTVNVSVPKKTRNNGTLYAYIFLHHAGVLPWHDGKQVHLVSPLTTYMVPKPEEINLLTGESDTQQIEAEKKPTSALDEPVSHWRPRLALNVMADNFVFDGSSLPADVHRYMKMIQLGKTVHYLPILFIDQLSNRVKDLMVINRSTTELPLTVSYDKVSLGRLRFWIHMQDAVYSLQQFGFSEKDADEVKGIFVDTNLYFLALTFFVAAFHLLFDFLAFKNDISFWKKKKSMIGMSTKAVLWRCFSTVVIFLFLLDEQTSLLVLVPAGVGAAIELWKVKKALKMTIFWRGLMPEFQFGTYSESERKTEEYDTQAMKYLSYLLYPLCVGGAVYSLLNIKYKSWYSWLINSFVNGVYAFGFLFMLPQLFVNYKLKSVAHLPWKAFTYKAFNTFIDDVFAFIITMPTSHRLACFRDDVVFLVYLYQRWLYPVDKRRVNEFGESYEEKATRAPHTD
# UniProt Q9UK59, sequence (Q9UK59 whole entry): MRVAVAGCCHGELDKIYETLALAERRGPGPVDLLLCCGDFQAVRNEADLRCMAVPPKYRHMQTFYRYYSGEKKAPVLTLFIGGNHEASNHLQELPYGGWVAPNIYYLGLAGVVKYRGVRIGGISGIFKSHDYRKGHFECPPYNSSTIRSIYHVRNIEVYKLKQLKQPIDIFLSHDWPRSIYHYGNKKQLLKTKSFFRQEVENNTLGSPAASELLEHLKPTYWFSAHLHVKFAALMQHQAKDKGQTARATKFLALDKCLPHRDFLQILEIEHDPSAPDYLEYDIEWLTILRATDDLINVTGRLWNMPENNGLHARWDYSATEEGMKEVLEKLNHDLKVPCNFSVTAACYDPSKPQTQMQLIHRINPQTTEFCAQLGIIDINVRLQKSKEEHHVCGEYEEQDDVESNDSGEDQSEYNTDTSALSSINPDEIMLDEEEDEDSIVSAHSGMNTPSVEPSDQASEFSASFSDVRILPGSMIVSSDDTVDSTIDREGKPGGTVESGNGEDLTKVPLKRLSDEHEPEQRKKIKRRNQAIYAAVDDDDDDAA
# UniProt Q9UL15, sequence (Q9UL15 whole entry): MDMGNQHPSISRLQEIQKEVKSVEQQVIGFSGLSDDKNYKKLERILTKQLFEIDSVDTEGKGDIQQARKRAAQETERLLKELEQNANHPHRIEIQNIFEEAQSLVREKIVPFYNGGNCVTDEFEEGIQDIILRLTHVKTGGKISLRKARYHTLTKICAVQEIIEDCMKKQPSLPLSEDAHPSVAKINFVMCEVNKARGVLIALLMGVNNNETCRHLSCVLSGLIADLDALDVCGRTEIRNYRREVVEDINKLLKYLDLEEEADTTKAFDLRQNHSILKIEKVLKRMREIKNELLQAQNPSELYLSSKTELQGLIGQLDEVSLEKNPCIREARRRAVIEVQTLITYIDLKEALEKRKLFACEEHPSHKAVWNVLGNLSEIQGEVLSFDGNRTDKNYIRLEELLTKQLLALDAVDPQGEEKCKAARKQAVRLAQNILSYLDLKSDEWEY
target,measurement,setting,value
UniProt Q9UKI8|Q9UKI8-5,NP40-soluble protein abundance,adenosine triphosphate; concentration: 1mM,0.986 ± 0.039
same,NP40-soluble protein abundance,adenosine triphosphate; concentration: 2mM,0.998 ± 0.025
same,NP40-soluble protein abundance,adenosine triphosphate; concentration: 4mM,1 ± 0.059
same,NP40-soluble protein abundance,adenosine triphosphate; concentration: 6mM,0.993 ± 0.041
same,NP40-soluble protein abundance,adenosine triphosphate; concentration: 8mM,0.953 ± 0.021
same,NP40-soluble protein abundance,adenosine triphosphate; concentration: 10mM,0.977 ± 0.054
UniProt Q9ULE6,NP40-soluble protein abundance,adenosine triphosphate; concentration: 1mM,1.08 ± 0.084
same,NP40-soluble protein abundance,adenosine triphosphate; concentration: 2mM,1.03 ± 0.12
same,NP40-soluble protein abundance,adenosine triphosphate; concentration: 4mM,1.06 ± 0.092
same,NP40-soluble protein abundance,adenosine triphosphate; concentration: 6mM,0.991 ± 0.1
same,NP40-soluble protein abundance,adenosine triphosphate; concentration: 8mM,1.05 ± 0.045
same,NP40-soluble protein abundance,adenosine triphosphate; concentration: 10mM,1.02 ± 0.048
LNPEP (UniProt Q9UIQ6),NP40-soluble protein abundance,adenosine triphosphate; concentration: 1mM,0.914 ± 0.015
same,NP40-soluble protein abundance,adenosine triphosphate; concentration: 2mM,0.937 ± 0.021
same,NP40-soluble protein abundance,adenosine triphosphate; concentration: 4mM,0.909 ± 0.022
same,NP40-soluble protein abundance,adenosine triphosphate; concentration: 6mM,0.918 ± 0.035
same,NP40-soluble protein abundance,adenosine triphosphate; concentration: 8mM,0.882 ± 0.045
same,NP40-soluble protein abundance,adenosine triphosphate; concentration: 10mM,0.872 ± 0.038
UniProt Q9Y224,NP40-soluble protein abundance,adenosine triphosphate; concentration: 1mM,0.958 ± 0.053
same,NP40-soluble protein abundance,adenosine triphosphate; concentration: 2mM,0.872 ± 0.031
same,NP40-soluble protein abundance,adenosine triphosphate; concentration: 4mM,0.903 ± 0.092
same,NP40-soluble protein abundance,adenosine triphosphate; concentration: 6mM,0.918 ± 0.12
same,NP40-soluble protein abundance,adenosine triphosphate; concentration: 8mM,0.995 ± 0.011
same,NP40-soluble protein abundance,adenosine triphosphate; concentration: 10mM,0.782 ± 0.18
TEX264 (UniProt Q9Y6I9),NP40-soluble protein abundance,adenosine triphosphate; concentration: 1mM,0.918 ± 0.028
same,NP40-soluble protein abundance,adenosine triphosphate; concentration: 2mM,0.919 ± 0.024
same,NP40-soluble protein abundance,adenosine triphosphate; concentration: 4mM,0.91 ± 0.041
same,NP40-soluble protein abundance,adenosine triphosphate; concentration: 6mM,0.916 ± 0.061
same,NP40-soluble protein abundance,adenosine triphosphate; concentration: 8mM,0.867 ± 0.058
same,NP40-soluble protein abundance,adenosine triphosphate; concentration: 10mM,0.886 ± 0.029
UniProt Q9UL15|Q9UL15-2,NP40-soluble protein abundance,adenosine triphosphate; concentration: 1mM,0.964 ± 0.032
same,NP40-soluble protein abundance,adenosine triphosphate; concentration: 2mM,0.988 ± 0.024
same,NP40-soluble protein abundance,adenosine triphosphate; concentration: 4mM,0.976 ± 0.035
same,NP40-soluble protein abundance,adenosine triphosphate; concentration: 6mM,0.993 ± 0.018
same,NP40-soluble protein abundance,adenosine triphosphate; concentration: 8mM,0.971 ± 0.01
same,NP40-soluble protein abundance,adenosine triphosphate; concentration: 10mM,0.979 ± 0.029
UniProt Q9UL54-2,NP40-soluble protein abundance,adenosine triphosphate; concentration: 1mM,1.29 ± 0.17
same,NP40-soluble protein abundance,adenosine triphosphate; concentration: 2mM,1.54 ± 0.35
same,NP40-soluble protein abundance,adenosine triphosphate; concentration: 4mM,1.57 ± 0.33
same,NP40-soluble protein abundance,adenosine triphosphate; concentration: 6mM,1.67 ± 0.33
same,NP40-soluble protein abundance,adenosine triphosphate; concentration: 8mM,1.63 ± 0.24
same,NP40-soluble protein abundance,adenosine triphosphate; concentration: 10mM,1.69 ± 0.4
ACAD8 (UniProt Q9UKU7),NP40-soluble protein abundance,adenosine triphosphate; concentration: 1mM,1.01 ± 0.049
same,NP40-soluble protein abundance,adenosine triphosphate; concentration: 2mM,1 ± 0.064
same,NP40-soluble protein abundance,adenosine triphosphate; concentration: 4mM,0.988 ± 0.033
same,NP40-soluble protein abundance,adenosine triphosphate; concentration: 6mM,0.961 ± 0.058
same,NP40-soluble protein abundance,adenosine triphosphate; concentration: 8mM,0.983 ± 0.029
same,NP40-soluble protein abundance,adenosine triphosphate; concentration: 10mM,0.99 ± 0.038
PPIL1 (UniProt Q9Y3C6),NP40-soluble protein abundance,adenosine triphosphate; concentration: 1mM,0.919 ± 0.019
same,NP40-soluble protein abundance,adenosine triphosphate; concentration: 2mM,0.9512 ± 0.0074
same,NP40-soluble protein abundance,adenosine triphosphate; concentration: 4mM,0.913 ± 0.034
same,NP40-soluble protein abundance,adenosine triphosphate; concentration: 6mM,0.963 ± 0.031
same,NP40-soluble protein abundance,adenosine triphosphate; concentration: 8mM,0.964 ± 0.016
same,NP40-soluble protein abundance,adenosine triphosphate; concentration: 10mM,0.902 ± 0.065
TMED3 (UniProt Q9Y3Q3),NP40-soluble protein abundance,adenosine triphosphate; concentration: 1mM,1.08 ± 0.12
same,NP40-soluble protein abundance,adenosine triphosphate; concentration: 2mM,1.07 ± 0.12
same,NP40-soluble protein abundance,adenosine triphosphate; concentration: 4mM,1.06 ± 0.086
same,NP40-soluble protein abundance,adenosine triphosphate; concentration: 6mM,1.04 ± 0.13
same,NP40-soluble protein abundance,adenosine triphosphate; concentration: 8mM,1.06 ± 0.057
same,NP40-soluble protein abundance,adenosine triphosphate; concentration: 10mM,1.04 ± 0.088
UniProt Q9UHB6|F8VQE1|Q9UHB6-2,NP40-soluble protein abundance,adenosine triphosphate; concentration: 1mM,1.05 ± 0.14
same,NP40-soluble protein abundance,adenosine triphosphate; concentration: 2mM,1.16 ± 0.14
same,NP40-soluble protein abundance,adenosine triphosphate; concentration: 4mM,1.35 ± 0.16
same,NP40-soluble protein abundance,adenosine triphosphate; concentration: 6mM,1.56 ± 0.21
same,NP40-soluble protein abundance,adenosine triphosphate; concentration: 8mM,1.62 ± 0.12
same,NP40-soluble protein abundance,adenosine triphosphate; concentration: 10mM,1.86 ± 0.18
TRPV2 (UniProt Q9Y5S1),NP40-soluble protein abundance,adenosine triphosphate; concentration: 1mM,1.02 ± 0.076
same,NP40-soluble protein abundance,adenosine triphosphate; concentration: 2mM,1.02 ± 0.073
same,NP40-soluble protein abundance,adenosine triphosphate; concentration: 4mM,0.999 ± 0.03
same,NP40-soluble protein abundance,adenosine triphosphate; concentration: 6mM,0.955 ± 0.0051
same,NP40-soluble protein abundance,adenosine triphosphate; concentration: 8mM,0.965 ± 0.048
same,NP40-soluble protein abundance,adenosine triphosphate; concentration: 10mM,0.976 ± 0.023
UniProt Q9ULV4|Q9ULV4-2|Q9ULV4-3,NP40-soluble protein abundance,adenosine triphosphate; concentration: 1mM,1.08 ± 0.086
same,NP40-soluble protein abundance,adenosine triphosphate; concentration: 2mM,1.16 ± 0.1
same,NP40-soluble protein abundance,adenosine triphosphate; concentration: 4mM,1.24 ± 0.11
same,NP40-soluble protein abundance,adenosine triphosphate; concentration: 6mM,1.4 ± 0.12
same,NP40-soluble protein abundance,adenosine triphosphate; concentration: 8mM,1.43 ± 0.13
same,NP40-soluble protein abundance,adenosine triphosphate; concentration: 10mM,1.52 ± 0.16
DBR1 (UniProt Q9UK59),NP40-soluble protein abundance,adenosine triphosphate; concentration: 1mM,1.04 ± 0.066
same,NP40-soluble protein abundance,adenosine triphosphate; concentration: 2mM,1.03 ± 0.066
same,NP40-soluble protein abundance,adenosine triphosphate; concentration: 4mM,1.02 ± 0.051
same,NP40-soluble protein abundance,adenosine triphosphate; concentration: 6mM,0.973 ± 0.11
same,NP40-soluble protein abundance,adenosine triphosphate; concentration: 8mM,1.03 ± 0.056
same,NP40-soluble protein abundance,adenosine triphosphate; concentration: 10mM,1.03 ± 0.044
UniProt Q9Y6X3,NP40-soluble protein abundance,adenosine triphosphate; concentration: 1mM,0.977 ± 0.053
same,NP40-soluble protein abundance,adenosine triphosphate; concentration: 2mM,1.06 ± 0.086
same,NP40-soluble protein abundance,adenosine triphosphate; concentration: 4mM,1.15 ± 0.25
same,NP40-soluble protein abundance,adenosine triphosphate; concentration: 6mM,1.09 ± 0.26
same,NP40-soluble protein abundance,adenosine triphosphate; concentration: 8mM,0.98 ± 0.057
same,NP40-soluble protein abundance,adenosine triphosphate; concentration: 10mM,1.11 ± 0.22
UniProt Q9Y2H0|Q9Y2H0-3|Q9Y2H0-1,NP40-soluble protein abundance,adenosine triphosphate; concentration: 1mM,0.921 ± 0.038
same,NP40-soluble protein abundance,adenosine triphosphate; concentration: 2mM,0.899 ± 0.068
same,NP40-soluble protein abundance,adenosine triphosphate; concentration: 4mM,0.922 ± 0.045
same,NP40-soluble protein abundance,adenosine triphosphate; concentration: 6mM,0.944 ± 0.025
same,NP40-soluble protein abundance,adenosine triphosphate; concentration: 8mM,0.861 ± 0.093
same,NP40-soluble protein abundance,adenosine triphosphate; concentration: 10mM,0.85 ± 0.052
G5E9Z2|Q96KA5|Q96KA5-2 (UniProt Q96KA5),NP40-soluble protein abundance,guanosine triphosphate; concentration: 0.1mM,1.09 ± 0.049
same,NP40-soluble protein abundance,guanosine triphosphate; concentration: 0.5mM,1.07 ± 0.017
same,NP40-soluble protein abundance,guanosine triphosphate; concentration: 1mM,1.02 ± 0.042
same,NP40-soluble protein abundance,guanosine triphosphate; concentration: 2mM,0.983 ± 0.034
same,NP40-soluble protein abundance,guanosine triphosphate; concentration: 4mM,0.989 ± 0.016
same,NP40-soluble protein abundance,guanosine triphosphate; concentration: 6mM,0.971 ± 0.039
same,NP40-soluble protein abundance,guanosine triphosphate; concentration: 8mM,0.974 ± 0.035
same,NP40-soluble protein abundance,guanosine triphosphate; concentration: 10mM,0.96 ± 0.04
